Values joined by “and” are separate entries in the source; they are usually repeats but may differ in a detail not shown here. Equal values may be shown once. Results filed as inconclusive are left out. Active and inactive are the calls of the source. The call rests on the fitted dose curve.
Assay: qHTS assay for small molecules that induce genotoxicity in human embryonic kidney cells expressing luciferase-tagged ATAD5 - cell viability (AID 651634); further: nearly all actives have a fitted effect of over 25% in size
Details: HEK293T ATAD5-luc cells viability, CellTiter-Fluor, 15.5 h; series mostly up to 83.3 µM; activity, negative = cytotoxicity: at the top concentration
Excerpt: National Center for Advancing Translational Sciences [NCATS]
NIH Chemical Genomics Center [NCGC]
U.S. Environmental Protection Agency [EPA]
National Institutes of Environmental Health Sciences [NIEHS]
National Toxicology Program [NTP]
U.S. Food and Drug Administration [FDA]
Enhanced Level of Genome Instability Gene 1 (ELG1; human ATAD5) protein levels increase in response to various types of DNA damage. Using a luciferase reporter-gene tagged with ElG1, a cell-based assay [developed by Kyungjae Myung, NHGRI, NIH] was used to measure the induction of ATAD5 in human embryonic kidney cells (HEK293T). So, increase in luciferase activity can be used to identify the compounds that cause genetic stress. In addition to genotoxicity, these cells were also used to test for cytotoxicity by measuring the protease activity within live cells.
Tox21 Assay Protocol Summary:
For cytotoxicity screening, 2,000 cells in 5 uL/well were dispensed into white, solid-bottom 1536-well plates using a Multidrop Combi (Thermo Scientific) dispenser. Following transfer of 23 nL compound or DMSO vehicle by a pin tool, the plates were incubated 15.5 hr at 37C and 5% CO2. 1 ul CellTiter-Fluor reagent (Promega, Madison, WI) was then added to each plate and following 30 min incubation at 37C, fluorescence intensity was quantified on a ViewLux CCD-based plate reader.
On the % scale 0 is the no-effect control and ±100 the full control effect; potency means the concentration at half of the fitted maximal effect.

Structure (SMILES)	Potency	activity, negative = cytotoxicity
CN[C@H](CC(C)C)C(=O)N[C@H]1C(=O)N[C@@H](CC(N)=O)C(=O)N[C@H]2C(=O)N[C@H]3C(=O)N[C@H](C(=O)N[C@@H](C(=O)O)c4cc(O)cc(O)c4-c4cc3ccc4O)[C@H](O)c3ccc(c(Cl)c3)Oc3cc2cc(c3O[C@@H]2O[C@H](CO)[C@@H](O)[C@H](O)[C@H]2O[C@H]2C[C@](C)(N)C(O)[C@H](C)O2)Oc2ccc(cc2Cl)[C@H]1O (stereo not given in full)	inactive	–
CCCC(CCC)C(=O)OC1C[C@H]2CC[C@@H](C1)[N+]2(C)C (stereo not given in full)	inactive	–
CC[C@H]1OC(=O)C[C@@H](O)[C@H](C)[C@@H](O[C@@H]2O[C@H](C)[C@@H](O)[C@H](N(C)C)[C@H]2O)[C@@H](CCN2C[C@H](C)C[C@H](C)C2)C[C@@H](C)C(=O)/C=C/C(C)=C/[C@@H]1CO[C@@H]1O[C@H](C)[C@@H](O)[C@@H](OC)[C@H]1OC	–	15.1% (inactive)
O=C1C2CC3CC1CC(O)(C3)C2	–	16.7% (inactive)
CC(C)C[C@@H](NC(=O)[C@@H](O)[C@H](N)Cc1ccccc1)C(=O)O	–	-13.3% (inactive)
NC(=O)c1cc[n+](CC2=C(C(=O)O)N3C(=O)[C@@H](NC(=O)C(c4ccccc4)S(=O)(=O)[O-])[C@H]3SC2)cc1 (stereo not given in full)	–	22.7% [at 39.1 µM] (inactive)
COC(=O)C[C@](O)(CCCC(C)(C)O)C(=O)O[C@@H]1C(OC)=CC23CCCN2CCc2cc4c(cc2[C@H]13)OCO4 (stereo not given in full)	26.6 nM (active) and 23.7 nM (active)	–
CC(=O)OCC1=C(C(=O)O)N2C(=O)[C@@H](NC(=O)Cc3ccccc3)[C@H]2SC1	–	9.87% (inactive)
CCCC(=O)c1cc(O)c(O)cc1O	30.6 µM (active)	–
CN(Cc1ccccc1)Cc1ccccc1	–	15.2% (inactive)
CO/N=C(\C(=O)N[C@@H]1C(=O)N2C(C(=O)[O-])=C(C[n+]3ccc(N)n3CCO)CS[C@H]12)c1csc(N)n1	–	-4.32% (inactive)
O=C(O)c1cc(=O)c2c3nc4ccccc4oc-3cc(=O)c2[nH]1	–	-14.1% (inactive)
CN1[C@@H](CC(=O)c2ccccc2)CCC[C@H]1C[C@H](O)c1ccccc1	–	-11% (inactive)
O=C(N[C@H](CO)[C@H](O)c1ccc([N+](=O)[O-])cc1)C(Cl)Cl	inactive	–
CN(C/C=C/c1ccccc1)Cc1cccc2ccccc12	–	22.8% (inactive)
CC(C)CCC[C@@H](C)[C@H]1CC[C@H]2[C@@H]3CC=C4C[C@@H](O)CC[C@]4(C)[C@H]3CC[C@]12C	–	-6.12% (inactive)
CC1(C)C[C@@H]1C(=O)N/C(=C\CCCCSC[C@H](N)C(=O)O)C(=O)O	inactive	–
OCC1(CO)COC(C(Cl)(Cl)Cl)OC1	–	16.9% (inactive)
CCC[C@@H]1C[C@@H](C(=O)N[C@@H]([C@H]2O[C@H](SC)[C@H](OP(=O)(O)O)[C@@H](O)[C@H]2O)[C@H](C)Cl)N(C)C1	inactive	–
CCN(CC)CCn1c(=O)c(Cc2ccc(OC)cc2)nc2ccccc21	–	8.79% (inactive)

Structure (SMILES)	Potency	activity, negative = cytotoxicity
C[C@]12O[C@H](C[C@]1(O)CO)n1c3ccccc3c3c4c(c5c6ccccc6n2c5c31)CNC4=O	4.73 µM (active)	–
CCCOC(=O)c1ccccc1O	–	7.59% (inactive)
N#Cc1c(N(CC(=O)O)CC(=O)O)sc(C(=O)O)c1CC(=O)O	–	14.7% (inactive)
CC(Cc1ccc(O)c(O)c1)C(C)Cc1ccc(O)c(O)c1 (stereo not given)	–	-12.6% (inactive)
CNCC(=O)N[C@@H](CCCN=C(N)N)C(=O)N[C@H](C(=O)N[C@@H](Cc1ccc(O)cc1)C(=O)N[C@H](C(=O)N[C@@H](Cc1cnc[nH]1)C(=O)N1CCC[C@H]1C(=O)N[C@@H](C)C(=O)O)C(C)C)C(C)C	–	9.39% (inactive)
CCCCC[C@H](O)/C=C/[C@@H]1[C@@H](C/C=C\CCCC(=O)O)[C@@H](O)C[C@H]1O	inactive	–
NCCO/C=C/[C@H](N)C(=O)O	–	-11.8% (inactive)
C[C@H](O)CN(C)C	–	8.78% (inactive)
CCN(CC)C(=O)c1cccnc1	–	10.5% (inactive)
COC(=O)C(CN)c1c[nH]c2ccc(OC)cc12 (stereo not given)	–	12.5% (inactive)
CC(C)(O/N=C(\C(=O)N[C@@H]1C(=O)N2C(C(=O)[O-])=C(C[n+]3ccccc3)CS[C@H]12)c1csc(N)n1)C(=O)O	–	-14.6% [at 39.1 µM] (inactive)
CCOC(=O)Cc1ccc(-c2ccccc2)cc1	–	4.03% (inactive)
Nc1nc(NC2CC2)c2ncn([C@@H]3C=C[C@@H](CO)C3)c2n1	–	7.6% (inactive)
Cc1cc(=O)c(C(=O)N[C@@H](C(=O)N[C@@H]2C(=O)N3C(C(=O)O)=C(CSc4nnnn4C)CS[C@H]23)c2ccc(O)cc2)c[nH]1	–	-8.82% (inactive)
CC(=O)[C@]1(O)Cc2c(O)c3c(c(O)c2[C@@H](O[C@H]2C[C@H](N)[C@H](O)[C@H](C)O2)C1)C(=O)c1ccccc1C3=O	15 µM (active)	–
C=C1C(=C/C=C2\CCC[C@]3(C)[C@@H]([C@H](C)CCCC(C)C)CC[C@@H]23)C[C@@H](O)C[C@@H]1O	23.7 µM (active)	–
NC(N)=NCc1cccc(I)c1	inactive	–
O=C(O)C[C@H](O)C[C@H](O)/C=C/c1c(C2CC2)nc2ccccc2c1-c1ccc(F)cc1	–	-12.9% (inactive)
NS(=O)(=O)c1cc(Cl)c(Cl)c(S(N)(=O)=O)c1	–	10.8% [at 39.1 µM] (inactive)
CC1CCCCN1CCCOC(=O)c1ccccc1 (stereo not given)	–	11.4% (inactive)

— PubChem BioAssay (Tox21)
